# Measurements taken from the supplement of paper PMC6555819.
# How the values were obtained:
# Test in all cases: PBM binding z-score (relative to random genomic background probes); higher = stronger binding; sequences stand for … in GC…GCGATTGACAGCGTAGAATGAAGG
# [1] = system: FXR:RXRa (NR concentration 270 nM, RXRa partner concentration 90 nM)
# Summary of the method: (§1)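 Binding buffer was PBS pH 7.4 with 2% milk, 0.02% Triton X-100, 1 mM DTT, 0.2 mg/mL BSA and 0.4 mg/ml salmon testes DNA. In it, ligand-free nuclear receptor dimers were incubated 1 h on custom Agilent 4×180K protein-binding microarrays carrying double-stranded probes. Antibodies against each partner (one per run) detected binding, and z-scores were calculated against random background probes after regression normalization of scanned fluorescence.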
# [2] = system: LXRa:RXRa (NR concentration 270 nM, RXRa partner concentration 90 nM)
# Summary of the method: as §1
# [3] = system: LXRa homodimer (NR concentration 270 nM)
# Summary of the method: as §1
# [4] = system: LXRb:RXRa (NR concentration 270 nM, RXRa partner concentration 90 nM)
# Summary of the method: as §1
# [5] = system: LXRb homodimer (NR concentration 270 nM)
# Summary of the method: as §1
# [6] = system: PPARa:RXRa (NR concentration 270 nM, RXRa partner concentration 90 nM)
# Summary of the method: as §1
# [7] = system: PPARg:RXRa (NR concentration 180 nM, RXRa partner concentration 90 nM)
# Summary of the method: as §1
# [8] = system: PPARg:RXRa 270nM:90nM, anti-RXR (NR concentration 270 nM, RXRa partner concentration 90 nM)
# Summary of the method: as §1
# [9] = system: PPARg:RXRa 30nM:10nM, anti-RXR (NR concentration 30 nM, RXRa partner concentration 10 nM)
# Summary of the method: as §1
# [10] = system: PPARg:RXRa 90nM:30nM, anti-RXR (NR concentration 90 nM, RXRa partner concentration 30 nM)
# Summary of the method: as §1
# [11] = system: PPARg:RXRa DBDmut IVT, anti-RXR (DBD mutation: RXRa K156A/R161A, NR concentration 270 nM, RXRa partner concentration 90 nM)
# Summary of the method: as §1
# [12] = system: PPARg:RXRa IVT, anti-PPARg (NR concentration 270 nM, RXRa partner concentration 90 nM)
# Summary of the method: as §1
# [13] = system: PPARg DBDmut:RXRa IVT, anti-PPARg (DBD mutation: PPARg1 K132A/R137A, NR concentration 270 nM, RXRa partner concentration 90 nM)
# Summary of the method: as §1
# [14] = system: PPARg DBDmut IVT, anti-PPARg (DBD mutation: PPARg1 K132A/R137A, NR concentration 270 nM)
# Summary of the method: as §1
# [15] = system: PPARg homodimer (NR concentration 180 nM)
# Summary of the method: as §1
# [16] = system: PXR:RXRa (NR concentration 270 nM, RXRa partner concentration 90 nM)
# Summary of the method: as §1
# [17] = system: PXR homodimer (NR concentration 270 nM)
# Summary of the method: as §1
# [18] = system: RARa:RXR (NR concentration 270 nM, RXRa partner concentration 90 nM)
# Summary of the method: as §1
# [19] = system: RARa homodimer (NR concentration 270 nM)
# Summary of the method: as §1
# [20] = system: RARb:RXRa (NR concentration 270 nM, RXRa partner concentration 90 nM)
# Summary of the method: as §1
Sequence,PBM binding z-score [1],PBM binding z-score [2],PBM binding z-score [3],PBM binding z-score [4],PBM binding z-score [5],PBM binding z-score [6],PBM binding z-score [7],PBM binding z-score [8],PBM binding z-score [9],PBM binding z-score [10],PBM binding z-score [11],PBM binding z-score [12],PBM binding z-score [13],PBM binding z-score [14],PBM binding z-score [15],PBM binding z-score [16],PBM binding z-score [17],PBM binding z-score [18],PBM binding z-score [19],PBM binding z-score [20]
GCACATAGGTAATACAAGGTGAAAGTCCGATTGT,0.681,2.96,0.0603,0.767,-0.39,1.47,0.894,0.539,0.253,0.343,0.57,1.1,0.738,0.527,0.516,0.612,-0.214,1.59,0.568,0.552
GGCACGAGGGCATTCGAGTTGATAGCATGGCGAT,1.22,1.79,-0.515,0.139,-1.26,0.942,0.663,0.216,-0.477,-0.229,1.63,0.977,-1.13,-1.45,-0.356,3.77,1.72,0.606,-0.627,1.95
CGTCAAAGTTCAACAAAGGTAACGTAAAGCACGC,7.15,6.13,3.38,3.9,1.98,4.83,5.08,5.42,2.27,4.23,0.464,2.37,1.21,0.778,3.04,5.18,3.03,4.08,1.53,5.32
ATCGAAAGGTCGAGGTGTGTATAGAGAAAGGGAA,3.92,3.39,0.47,2.82,0.483,4.43,2.6,3.16,1.2,2.19,0.539,1.92,1.19,0.613,1.6,2.17,0.958,3.25,1.16,4.03
ATACCAAGGTGATCGTGAGGTCGTTGAAACTAAC,2.15,1.49,0.854,1.6,0.171,2.03,0.268,0.273,-0.226,0.172,0.647,1.34,0.138,0.0797,1.05,3.33,1.61,2.57,0.829,1.7
TAGCCTAGGTCATGGTCCAGTATACCACGCGAAC,3.98,3.17,0.367,2.57,-0.0302,3.96,3.3,3.12,0.835,1.94,2,3.39,0.0262,-0.185,0.886,1.64,-0.02,2.35,-0.386,3.78
CCTACTGGGCCAAAGCTCATTGATTCCAATGCTC,-0.596,-0.522,-0.451,-0.576,-0.796,1.48,2.63,4.26,2.45,3.85,4.44,3.69,-0.419,-0.625,-0.0929,-0.568,-0.291,-0.318,-0.841,-0.251
